# Active and inactive are the calls of the source. No rule for the calls is given here.
# Test: C difficile toxins, biochemical counterscreen, UDPG substrate absence, confirmatory dose response (AID 720650)
# Conditions: series mostly up to 19.5 µM
row,SMILES,AC50
1,Cc1ccc(C(=O)NC(=O)OCCn2c(C)cnc2[N+](=O)[O-])cc1,inactive
2,COc1cccc(C(=O)COC(=O)c2ccc(NC(=O)c3ccccc3)cc2)c1,inactive
3,COc1ccc(NC(=O)CSc2nccn2C)cc1S(N)(=O)=O,inactive
4,COc1cc(/C=C/C(=O)OCC(=O)NC(=O)NC(C)C)ccc1O,inactive
5,CC(Oc1ccc(Cl)cc1Cl)C(=O)Nc1ccc(O)cc1 (centres undefined),12.9 µM (active)
6,CN(C)c1ccc(C(=O)OCC#CCSc2nnc(-c3cccc4ccccc34)o2)cc1,inactive
7,O=C(c1ccccc1F)N1CCN(c2ccc([N+](=O)[O-])c3cccnc23)CC1,inactive
8,CC1(C)Cc2c(sc3ncn4c(=S)[nH]nc4c23)CO1,13.9 µM (active)
9,CN(C(=O)COC(=O)CNC(=O)c1ccccc1Cl)c1ccccc1,inactive
10,CC[n+]1ccc(/C=C/c2ccc(N(C)C)cc2)c2ccccc21,11.7 µM (active)
11,CNC(=O)C1CCN(S(=O)(=O)c2c(C)noc2/C=C/c2ccc(OC)cc2)CC1,inactive
12,O=C1COc2ccc(C(=O)COC(=O)CNS(=O)(=O)c3cccc(F)c3)cc2N1,inactive
13,Cc1ccc2c(c1)-c1c(cnn1CC(=O)NC(C)CCc1ccco1)CO2 (centres undefined),inactive
14,CC(=O)Nc1ccc(Oc2nc(-c3ccccn3)nc3ccccc23)cc1,11 µM (active)
15,O=c1c2oc3nc4c(cc3c2ncn1CCCc1ccccc1)CCCC4,inactive
16,COc1cc(N=Nc2c(C)n(C)n(-c3ccccc3)c2=O)ccc1N,inactive
17,COc1ccc(NC(=O)C2CC(=O)N(c3ccccc3F)C2)cc1S(=O)(=O)N1CCCCC1 (centres undefined),inactive
18,NS(=O)(=O)c1cccc(NC(=O)c2ccc(NS(=O)(=O)c3cccc([N+](=O)[O-])c3)cc2)c1,inactive
19,Oc1ccc(Cc2ccc(Cl)cc2)c(O)c1,> 39 µM (inactive)
20,CCN(C(=O)CN1C(=O)NC2(CCC(C)CC2)C1=O)C1CCCCC1 (centres undefined),inactive

row,SMILES,AC50
1,O=C(CSc1nc2ccccc2[nH]1)NC1CCCc2ccccc21 (centres undefined),> 39 µM (inactive)
2,Nn1c(SCc2ccccc2F)nnc1-c1ccccn1,inactive
3,COc1ccc(Cl)cc1NC(=O)Cn1c(NCCO)nc2ccccc21,inactive
4,CCCn1c(N)c(C(=O)COC(=O)c2cccc(S(=O)(=O)N3CCOCC3)c2)c(=O)[nH]c1=O,inactive
5,C=CCN=c1scc(C)n1/N=C/c1ccc(O)c(O)c1,> 39 µM (inactive)
6,O=c1ccc2cc(O)c(O)cc2o1,inactive
7,S=c1[nH]nc(-c2ccccn2)n1/N=C/c1ccc(Cl)cc1,inactive
8,CCC(=O)N1CC[C@@H]2[C@H]1c1cc(-c3ccc(OC)cc3)ccc1N(C)[C@H]2CO,> 20 µM (inactive)
9,O=C(Nc1ccc(O)cc1)/C(=C/c1ccco1)NC(=O)c1ccccc1,14.7 µM (active)
10,ClCC(CNCc1ccccc1)c1ccccc1 (centres undefined),inactive
11,COCC(=O)N1CC[C@@H]2[C@H]1c1cc(-c3cccc(OC)c3)ccc1N(C)[C@H]2CO,8.89 µM (active)
12,CC(=O)Nc1ccc(NC(=O)[C@@H]2CCCN2S(=O)(=O)c2ccc3c(c2)OCCO3)cc1,inactive
13,Cc1ccc(S(=O)(=O)N2CC(CO)=CCC2c2ccccc2)cc1 (centres undefined),8.79 µM (active)
14,COC(=O)C[C@@H]1CC[C@@H]2[C@H](COC[C@H](O)CN2C(=O)Nc2ccccc2OC)O1,inactive
15,Cc1ccc(C(=O)COC(=O)c2cc(=O)[nH]c3ccccc23)cc1,inactive
16,Cc1cc(N2CCCC2=O)cc(C)c1S(=O)(=O)Nc1c(C)nn(C)c1C,inactive
17,O=C(Nc1ccccc1F)N1C[C@@H]2N[C@H](C1)C2c1ccc(-c2cccc(F)c2)cc1 (some centres undefined),inactive
18,CCOC(=O)c1nnn(-c2nonc2N)c1-c1ccccc1Cl,inactive
19,COc1ccccc1C(=O)Nc1cccc(Oc2c(F)c(F)c(F)c(F)c2F)c1,> 39 µM (inactive)

# Reference: PubChem BioAssay AID720650 (Broad Institute, 2013)
